Assay outcomes from PubChem BioAssay.
Many of the other results were omitted from the sample, so hits are more common in it than they were.
nsP2pro primary: CHIKV nsP2 protease inhibition, primary qHTS. FRET peptide cleavage, nsP2pro, fluorescence 1 h. Potency, µM (series often up to 24.9 µM), actives largely listed as inhibitors. Q8JUX6. 31,000 tested, 1.1% active; note: nearly all actives have a fitted effect of over 60% in size
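Recombinant nsP2pro (150 nM) was preincubated with compound 15 min at room temperature in 10 mM Tris-HCl pH 8.0, 0.01% Tween 20. Peptide 2 FRET substrate (2.5 uM) was then added and fluorescence read after 1 h. Seven-point series, up to 25 uM.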
nsP2 cell sec: inhibits CHIKV nsP2 protease in cells. shares compounds with nsP2pro primary. cell-based CHIKV nsP2 protease reporter assay. Potency, µM (highest dose often 51.1 µM), actives largely listed as inhibitors. 450 tested, 10% active. AID 1964100; note: nearly all actives have a fitted effect of over 70% in size
NSP2 full ctr: full-length CHIKV NSP2 protease inhibition, selectivity | shares compounds with nsP2pro primary | Full-length CHIKV NSP2 protease enzymatic counterscreen | Potency, µM (highest dose often 50.7 µM), actives largely listed as inhibitors | 410 tested, 39% active | AID 1964101; note: nearly all actives have a fitted effect of over 65% in size
Furin counter: inhibits human furin in a CHIKV nsP2 protease selectivity counterscreen | shares compounds with nsP2pro primary | Recombinant human furin enzymatic counterscreen, fluorogenic substrate | Potency, µM (titrated, usually from 50.6 µM), usual class: inhibitors | 410 tested, 6% active
NS23 peptide cs: blocks CHIKV nsP2 protease cleavage of endogenous NS2/3 peptide. Potency, µM (titrated, usually from 51 µM), actives largely listed as inhibitors. shares compounds with nsP2pro primary. 410 tested, 34% active. Purified CHIKV nsP2 protease, endogenous NS2/3 peptide cleavage; note: nearly all actives have a fitted effect of over 55% in size
Papain counter: inhibits papain in a CHIKV nsP2 protease selectivity counterscreen; Potency, µM (titrated, usually from 51 µM), actives largely listed as inhibitors; purified papain protease activity, enzymatic inhibition; shares compounds with nsP2pro primary; 410 tested, 5% active
nsP2pro conf qHTS: CHIKV nsP2 protease inhibition, confirmatory qHTS. 410 tested, 43% active. Potency, µM (titrated, usually from 25.5 µM), most hits filed as inhibitors. CHIKV nsP2 protease enzymatic activity, qHTS. shares compounds with nsP2pro primary; note: nearly all actives have a fitted effect of over 75% in size
HCV NS3 4A cs: HCV NS3/4A protease inhibition, counterscreen. 410 tested, 20% active. shares compounds with nsP2pro primary. HCV NS3/4A protease biochemical counterscreen. Potency, µM (series often up to 50.9 µM), actives largely listed as inhibitors. AID 1964106; note: nearly all actives have a fitted effect of over 55% in size
Large screens that a line does not name were inactive (follow-up assays come after a bar, where shown). Calls come from the whole dose curve.

O=C(O)c1cccc(-c2noc(-c3ccc(Cl)cc3)n2)c1	none
Clc1cc(Cl)c(OCC#CI)cc1Cl	nsP2pro primary 4.4µM | nsP2 cell sec inconclusive | NSP2 full ctr 7.1µM | Furin counter 9µM | NS23 peptide cs 5µM | Papain counter inactive | nsP2pro conf qHTS 2.2µM | HCV NS3 4A cs inactive
O=C1CCCC2=C1C(c1[nH]ncc1Cl)N=C(Nc1nc3cc(F)ccc3o1)N2 (centres undefined)	none
CC(=O)N1CCN(Cc2ccccc2-c2cccnc2)CC1	none
CCS(=O)(=O)N1CCC([C@@H](C)n2c(C)c(C(=O)NCc3c(OC)cc(C)[nH]c3=O)c3ccccc32)CC1	none
COc1ccccc1CNc1nc(-c2ccco2)nn1S(=O)(=O)c1ccc(Cl)cc1	nsP2pro primary 8.9µM | nsP2 cell sec inactive
Cc1nn2c(c1-c1ccccc1OCc1ccccc1)N(C(=O)Cc1ccccc1)CCC2	none
Cc1c(P(=S)(c2ccccc2)c2ccccc2)c2ccccc2n1C(=O)NCc1ccccc1	none
COc1cc2nc(N3CCN(C)CC3)nc(NCCN(C)C)c2cc1OC	none
CCNC(=O)N[C@@H]1C=C[C@@H](c2c(C)nn(-c3ccc(C(C)(C)C)cc3)c2C)C1	none
COc1cccc(NC(=S)N2CCN(c3ccc(C(F)(F)F)cc3[N+](=O)[O-])CC2)n1	none
COc1ccc(C(=O)N(Cc2ccco2)Cc2ccco2)c(O)c1	nsP2pro primary 5µM | nsP2 cell sec 21µM | NSP2 full ctr inconclusive | Furin counter inactive | NS23 peptide cs inconclusive | Papain counter inactive | nsP2pro conf qHTS inconclusive | HCV NS3 4A cs inconclusive
Cc1ccc(S(=O)(=O)Nc2ccccc2C(=O)Nc2ccc(-c3ccccc3)nn2)cc1	none
O=C1Nc2ccccc2/C1=C\c1ccc([N+](=O)[O-])cc1	none
Cc1cc(C[C@@H]2COC[C@@H]2NC(=O)C2CCN(C(=O)C3CC3)CC2)on1	none
CC[C@@]1(O)C[C@H](O[C@H]2C[C@H](N(C)C)[C@H](O[C@H]3C[C@H](O)[C@H](O[C@H]4CCC(=O)[C@H](C)O4)[C@H](C)O3)[C@H](C)O2)c2c(cc3c(c2O)C(=O)c2c(O)cccc2C3=O)[C@@H]1C(=O)OC	nsP2pro primary inconclusive | nsP2 cell sec inactive | NSP2 full ctr inconclusive | Furin counter inactive | NS23 peptide cs inconclusive | Papain counter inactive | nsP2pro conf qHTS inconclusive | HCV NS3 4A cs inactive
CCOC(=O)c1ccccc1C(=O)OCC	none
O=C(Cc1ccccc1)Nc1sc2c(c1C(=O)Nc1ccc(Cl)cc1)CCCC2	nsP2pro primary inconclusive | nsP2 cell sec inconclusive | NSP2 full ctr inactive | Furin counter inactive | NS23 peptide cs 6.5µM | Papain counter inactive | nsP2pro conf qHTS 4µM | HCV NS3 4A cs inactive
O=C(O)c1ccccc1Nc1cc(Cl)ccc1C(=O)O	none
CC1=CCC(O)C2(C)CCC3C(C)C(=O)OC3C12 (centres undefined)	none
N#Cc1c2nc3ccccc3nc2n2ccc(NC(=O)c3cccs3)cc12	none
Cc1ccc(OCCn2c(CCNC(=O)c3cccc4cc[nH]c34)nc3ccccc32)cc1	none
CCOc1ccc(CCNC(=O)c2cc3sccc3n2Cc2ccccn2)cc1OCC	none
